Results: PubChem BioAssay AID1159580 (chemical genetic matrix, 2015)
Several values for one entry are separate records, joined by “and”; a condition that tells them apart may be missing. Identical values can stand only once. About 2,000 (36%) of roughly 5,500 compounds were called active. Inconclusive results (about 18%) are left out. Cut-off read from the data, not from the text of the source: active = normalized growth mostly below about 0.91 (no sharp cut-off); inconclusive = no clear call, values can overlap the other calls; inactive = mostly above about 0.92. The list shows a part of the results.

Experiment: chemical genetic growth profiling, strain panel (AID 1159580);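 note: tested at 20 µM; growth read once vehicle control cultures reached saturation at 30 °C; 1 = growth at the plate median or of vehicle wells; lower values mean less growth of the strain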
Details: S. cerevisiae deletion strains, growth OD

Measured: normalized growth

CN1CCN(CC(=O)N2c3ccccc3C(=O)Nc3cccnc32)CC1
inactive: locus YAL013W, strain DEP1, hits give low values 1.01 | locus YAL021C, strain ccr4, hits give low values 0.991 | locus YAL026C, strain drs2, hits give low values 1.03 | locus YAL030W, strain snc1, hits give low values 0.999 | locus YAL040C, strain CLN3, hits give low values 0.963 | locus YBL061C, strain skt5, hits give low values 1.01 | locus YBR009C, strain hhf1, hits give low values 0.999 | locus YBR021W, strain FUR4, hits give low values 1.02 | locus YBR023C, strain chs3, hits give low values 1.01 | locus YBR171W, strain sec66, hits give low values 1.02 | locus YBR229C, strain ROT2, hits give low values 1.01 | locus YBR231C, strain swc5, hits give low values 1.01 | locus YBR279W, strain paf1, hits give low values 1.01 | locus YCL011C, strain gbp2, hits give low values 1.02 | locus YCL016C, strain dcc1, hits give low values 1 | locus YCL029C, strain bik1, hits give low values 1.02 | locus YCL061C, strain MRC1 (second series), hits give low values 0.981 | locus YCL061C, strain MRC1, hits give low values 1.02 | locus YCL069W, strain vba3, hits give low values 1.03 | locus YCR088W, strain abp1, hits give low values 1.01 | locus YDL005C, strain med2, hits give low values 0.999 | locus YDL035C, strain GPR1, hits give low values 1.02 | locus YDL040C, strain nat1, hits give low values 0.992 | locus YDL074C, strain BRE1, hits give low values 1.05 | locus YDL101C, strain DUN1, hits give low values 1.02 | locus YDL134C, strain PPH21, hits give low values 0.991 | locus YDL185W, strain tfp1, hits give low values 1 | locus YDL192W, strain arf1, hits give low values 1.01 | locus YDR001C, strain nth1, hits give low values 1.01 | locus YDR069C, strain doa4, hits give low values 0.989 | locus YDR101C, strain arx1, hits give low values 1 | locus YDR137W, strain rgp1, hits give low values 1.02 | locus YDR150W, strain NUM1, hits give low values 1.01 and 1 | locus YDR159W, strain sac3, hits give low values 1.01 | locus YDR162C, strain NBP2, hits give low values 1.01 | locus YDR195W, strain ref2 0.999 | locus YDR297W, strain sur2, hits give low values 1.01 | locus YDR318W, strain mcm21, hits give low values 1.02 | locus YDR334W, strain swr1, hits give low values 1.04 | locus YDR335W, strain msn5, hits give low values 1.04 | locus YDR363W, strain ESC2, hits give low values 1.02 | locus YDR388W, hits give low values 1.02 | locus YDR392W, strain spt3, hits give low values 1.01 | locus YDR502C, strain sam2, hits give low values 1.02 | locus YEL003W, strain gim4, hits give low values 1.01 | locus YEL037C, strain rad23, hits give low values 1.01 | locus YEL061C, strain CIN8 (second series), hits give low values 1.03 | locus YEL061C, strain CIN8, hits give low values 1.01 | locus YER002W, strain NOP16, hits give low values 0.986 | locus YER015W, strain faa2, hits give low values 1.02 | locus YER016W, strain bim1, hits give low values 0.997 | locus YER110C, hits give low values 1.02 | locus YER111C, strain swi4, hits give low values 1.02 | locus YER155C, strain BEM2 (second series), hits give low values 1.08 | locus YER155C, strain BEM2, hits give low values 1.01 | locus YER167W, strain BCK2, hits give low values 1.02 | locus YFR010W, strain ubp6, hits give low values 1.02 | locus YGL078C, strain dbp3, hits give low values 1.01 | locus YGL086W, strain mad1, hits give low values 1.01 | locus YGL167C, strain pmr1, hits give low values 1.01 | locus YGL173C, strain kem1, hits give low values 1.06 | locus YGL227W, strain vid30, hits give low values 1.02 | locus YGL240W, strain doc1, hits give low values 1.02 | locus YGL248W, strain PDE1, hits give low values 1.01 | locus YGL253W, strain hxk2, hits give low values 1.01 | locus YGR078C, strain PAC10, hits give low values 1.02 | locus YGR135W, strain pre9, hits give low values 1.01 | locus YGR229C, strain SMI1, hits give low values 1.01 and 0.968 | locus YGR252W, strain gcn5, hits give low values 0.995 | locus YHR013C, strain ard1, hits give low values 1.03 | locus YHR027C, strain rpn1, hits give low values 1.01 | locus YHR030C, strain SLT2, hits give low values 1.01 and 0.978 | locus YHR079C, strain IRE1 (second series), hits give low values 1.02 | locus YHR079C, strain IRE1, hits give low values 0.986 | locus YHR094C, strain hxt1, hits give low values 1.02 | locus YHR129C, strain ARP1, hits give low values 0.995 | locus YHR142W, strain chs7, hits give low values 1.04 | locus YHR200W, strain rpn10, hits give low values 1.01 | locus YIL066C, strain RNR3, hits give low values 1.01 | locus YIL073C, strain SPO22, hits give low values 1.02 | locus YIL125W, strain kgd1, hits give low values 1.01 | locus YIR030C, strain dcg1, hits give low values 1.01 | locus YJL092W, strain hpr5, hits give low values 1.02 | locus YJL095W, strain BCK1 (second series), hits give low values 0.991 | locus YJL095W, strain BCK1, hits give low values 1.04 and 0.99 | locus YJL115W, strain asf1, hits give low values 1.01 | locus YJL129C, strain trk1, hits give low values 1.03 | locus YJL134W, strain LCB3, hits give low values 1.01 | locus YJL154C, strain vps35, hits give low values 1.01 | locus YJL164C, strain tpk1, hits give low values 1.01 | locus YJL166W, strain qcr8, hits give low values 1.03 | locus YJL168C, strain set2, hits give low values 1.02 | locus YJL187C, strain SWE1 (second series), hits give low values 1.01 | locus YJR043C, strain POL32, hits give low values 1.01 | locus YJR066W, strain TOR1, hits give low values 0.926
